According to the supplement of paper PMC13380429:
Where a name gives a salt, the structure may show the parent alone.

Columns and labels:
[1] = tested on: Vero E6 infected with SARS-CoV-2; assay: morphology score (similarity to uninfected cells); higher = more like uninfected cells; details: 24 h
[2] = tested on: Vero E6 infected with SARS-CoV-2; assay: SARS-CoV-2 infection rate relative to infected DMSO; higher = more infection, active = 60 or less; details: 24 h

Compound	morphology score [1]	SARS-CoV-2 infection rate [2]
Cc1c(F)cccc1NC(=O)Nc1ccc(Cl)c(S(=O)(=O)[C@H]2CCCNC2)c1O [danirixin] (10 µM)	0.19	98% (inactive)
Cc1c(N2C(=O)[C@@H]3[C@H](O)CCN3C2=O)ccc(C#N)c1Cl (10 µM)	0.189	91.5% (inactive)
CC(C)[C@H](NS(=O)(=O)c1ccc(-c2ccc(Br)cc2)cc1)C(=O)O (10 µM)	-0.0577	107% (inactive)
CCN(CC)CCOC(=O)c1ccc(N)cc1 [procaine] (10 µM)	-0.107	115% (inactive)
c1ccc(-c2oc3ncnc(NC[C@@H]4CCCO4)c3c2-c2ccccc2)cc1 (10 µM)	0.0044	106% (inactive)
COc1cc(N2CCC(N3CCN(C)CC3)CC2)ccc1Nc1ncc(Cl)c(Nc2ccccc2P(C)(C)=O)n1 [brigatinib] (0.833333 µM)	-0.178	105% (inactive)
N=C(N)NCCC[C@@H](NC(=O)[C@@H]1CCCN1C(=O)[C@@H]1CSSCCC(=O)N[C@@H](Cc2ccc(O)cc2)C(=O)N[C@@H](Cc2ccccc2)C(=O)N[C@@H](CCC(N)=O)C(=O)N[C@@H](CC(N)=O)C(=O)N1)C(=O)NCC(N)=O [desmopressin-acetate] (10 µM)	0.0379	97.5% (inactive)
O=C(O[C@H]1C[N+]2(CCCOc3ccccc3)CCC1CC2)C(O)(c1cccs1)c1cccs1 [aclidinium] (10 µM)	0.136	100% (inactive)
O=C(Cn1c(=O)sc2ccc(Cl)cc21)N1CCN(CCO)CC1 [tiaramide] (10 µM)	0.00737	104% (inactive)
CCOc1ccc(C(=O)OCCN(CC)CC)cc1 [parethoxycaine] (10 µM)	0.157	108% (inactive)
COc1[nH]c2ccc(F)cc2c1C(=O)OCC1CCN(CCNS(C)(=O)=O)CC1 (10 µM)	0.0361	106% (inactive)
CO/N=C(\C(=O)N[C@@H]1C(=O)N2C(C(=O)O)=C(Cn3ccc(=N)n3CCO)CS[C@H]12)c1csc(N)n1 [Cefoselis sulfate] (10 µM)	0.115	101% (inactive)
CNC(=O)[C@H](Cc1c[nH]c2ccccc12)NC(=O)[C@@H](CC(=O)NO)CC(C)C [ilomastat] (10 µM)	-0.0294	114% (inactive)
O=c1cccc2n1C[C@@H]1CNC[C@H]2C1 [cytisine] (10 µM)	0.0351	114% (inactive)
CC(=O)N[C@H](Cc1ccc2ccccc2c1)C(=O)N[C@H](Cc1ccc(Cl)cc1)C(=O)N[C@H](Cc1cccnc1)C(=O)N[C@@H](CO)C(=O)N[C@@H](Cc1ccc(NC(=O)[C@@H]2CC(=O)NC(=O)N2)cc1)C(=O)N[C@H](Cc1ccc(NC(N)=O)cc1)C(=O)N[C@@H](CC(C)C)C(=O)N[C@@H](CCCCNC(C)C)C(=O)N1CCC[C@H]1C(=O)N[C@H](C)C(N)=O [degarelix] (10 µM)	-0.277	115% (inactive)
CNC(=O)c1cccc2cc(Oc3ccnc4cc(OCC5(N)CC5)c(OC)cc34)ccc12 [lucitanib] (10 µM)	0.0362	104% (inactive)
CC(C)C(=O)Nc1ccc([N+](=O)[O-])c(C(F)(F)F)c1 [flutamide] (10 µM)	-0.24	112% (inactive)
COC(=O)c1sccc1S(=O)(=O)Nc1ccc(Nc2ccccc2)cc1OC (10 µM)	0.112	95% (inactive)
C=CCc1cc(OC)c(O)c(C(=O)NCCO)c1 [alibendol] (10 µM)	0.101	118% (inactive)
CN1C[C@@H]2C[C@H]1CN2c1cc2c(cc1F)c(=O)c(C(=O)O)cn2C1CC1 [danofloxacin] (10 µM)	0.319	100% (inactive)
C[C@@H](CN1CCC(Cc2ccccc2)CC1)[C@@H](O)c1ccc(O)cc1 (10 µM)	0.157	98.5% (inactive)
CN(C)CCOc1ccc(/C(=C(/CCCl)c2ccccc2)c2ccccc2)cc1 [Toremifene citrate] (10 µM)	0.422	77% (inactive)
CN1CCCN=C1/C=C/c1cccs1 [pyrantel-pamoate] (10 µM)	0.103	93.5% (inactive)
CCn1ccnc1CC1COc2ccccc2O1 (configuration not stated) [imiloxan] (10 µM)	-0.00924	99% (inactive)
Cc1cc([C@@H](C)Nc2ccccc2C(=O)O)c2nc(N3CCOCC3)cc(=O)n2c1 (10 µM)	-0.0702	105% (inactive)
COc1ccc2c(c1)c(CC(=O)O)c(C)n2C(=O)c1ccc(Cl)cc1 [indomethacin] (10 µM)	0.0755	104% (inactive)
